Fh CTSL1 inh: counter-screen for PFM18AAP inhibitors: inhibitors of F. hepatica cathepsin L1. recombinant F. hepatica cathepsin L1, Z-Leu-Arg-MCA fluorescence. inhibition, % at 5.96 µM. actives 0.49% (n = 300,000);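 active = inhibition above the mean of all tested compounds plus 3 SD, set per screening campaign, cut at about 17% in these data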;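 also: 0% = plate median of test compound wells and 100% = 1 µM Z-Phe-Ala-diazomethylketone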
HDAC3 inh: blocks human histone deacetylase 3; inhibition, % at 8.3 µM; O15379; recombinant HDAC3, fluorogenic peptide/trypsin coupled, fluorescence; actives 0.15% (n = 320,000); in the data active = inhibition above about 26%, passing the limit was not always enough; inconclusive = no clear call, values can overlap the other calls
m5-HT2A agonist: activates the mouse 5-HT2A serotonin receptor; P35363; CHO-K1 mHTR2A beta-arrestin complementation, luminescence; percent of 30 µM serotonin response; activation, % at 7.6 µM; actives 0.66% (n = 360,000); AID 624169;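 active = activation above a run cutoff, the mean activation of all tested compounds plus 3 SD, cut at about 14% in these data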;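 also: 0% = plate median of compound wells and 100% = 30 µM serotonin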
LANA-H2A inh: blocks KSHV LANA binding to histone H2A/H2B; cell-free LANA-H2A/H2B peptide, fluorescence polarization; AID 2629; inhibition, % (concentration not given with the values); actives 0.6% (n = 320,000); Q9QR71; in the data active = inhibition mostly above about 10%, no sharp cut-off; inactive = mostly below about 6.7%
Target sequence (Q9QR71 whole entry, looked up): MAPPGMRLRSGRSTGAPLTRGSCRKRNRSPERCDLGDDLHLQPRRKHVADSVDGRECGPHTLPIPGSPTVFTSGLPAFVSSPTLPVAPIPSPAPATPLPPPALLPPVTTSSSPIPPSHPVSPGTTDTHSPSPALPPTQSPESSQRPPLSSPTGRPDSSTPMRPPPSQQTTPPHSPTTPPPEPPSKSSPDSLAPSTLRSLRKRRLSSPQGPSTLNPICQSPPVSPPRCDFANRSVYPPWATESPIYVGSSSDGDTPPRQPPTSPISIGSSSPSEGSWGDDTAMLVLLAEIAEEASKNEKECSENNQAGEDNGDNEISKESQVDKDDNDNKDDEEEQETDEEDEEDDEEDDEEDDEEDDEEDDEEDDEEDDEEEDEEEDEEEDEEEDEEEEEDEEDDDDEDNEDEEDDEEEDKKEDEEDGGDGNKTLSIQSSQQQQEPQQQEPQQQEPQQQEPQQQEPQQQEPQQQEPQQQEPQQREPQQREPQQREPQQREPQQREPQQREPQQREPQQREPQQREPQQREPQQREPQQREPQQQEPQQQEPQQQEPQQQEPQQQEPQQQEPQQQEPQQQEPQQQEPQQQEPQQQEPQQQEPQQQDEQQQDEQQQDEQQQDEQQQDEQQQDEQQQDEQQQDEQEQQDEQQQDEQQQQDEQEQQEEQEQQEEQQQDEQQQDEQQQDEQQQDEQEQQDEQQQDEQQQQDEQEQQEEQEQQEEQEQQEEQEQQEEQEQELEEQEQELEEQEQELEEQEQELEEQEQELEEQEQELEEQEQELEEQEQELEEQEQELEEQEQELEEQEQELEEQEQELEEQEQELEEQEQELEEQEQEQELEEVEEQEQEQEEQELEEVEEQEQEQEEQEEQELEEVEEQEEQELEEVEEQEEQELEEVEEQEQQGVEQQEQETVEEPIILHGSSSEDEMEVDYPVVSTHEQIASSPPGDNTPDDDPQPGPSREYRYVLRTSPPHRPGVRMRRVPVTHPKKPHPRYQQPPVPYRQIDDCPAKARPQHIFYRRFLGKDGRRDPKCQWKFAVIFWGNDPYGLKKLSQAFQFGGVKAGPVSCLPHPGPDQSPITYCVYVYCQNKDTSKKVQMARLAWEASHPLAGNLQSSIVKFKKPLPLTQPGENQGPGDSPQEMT
Active calls of the source: *; ? = inconclusive; nt = not tested or not shown; + = active, no number; ! = not active in a repeat. Most compounds without a hit are left out; they make up all but 1.7% or so of the library.

SMILES | Fh CTSL1 inh | HDAC3 inh | m5-HT2A agonist | LANA-H2A inh
Cc1cc(CNC(=O)[C@H]2C[C@@H]2[C@H](NP(=O)(c2ccccc2)c2ccccc2)c2ccccc2)nn1C | 1.6 | -2.6 | nt | 24.2*
CC(C)(C)NC(=O)CC1C[C@H](C(=O)N2CCCCC2)[C@@]2(CCc3ccccc3)c3[nH]c4ccccc4c3CCN2C1=O (some centres not stated) | nt | 4.8 | 2.7 | 32.4*
O=C1C=C(c2ccccc2)C[C@H](c2cccs2)[C@H]1n1nnc([N+](=O)[O-])n1 | 33.3* | 7.9 | 3.5 | -4.0
CC(Oc1ccccc1)C(=O)Nc1ccc(C(N)=O)cc1 (configuration not stated) | 15.2 | 4.5 | -2.6 | 3.7
CCOCCCNC(=O)CNC(=S)N(Cc1ccccc1F)C1CCCCC1 | 3.9 | 1.5 | 2.9 | 4.5
CCOC(=O)c1ncn2c1CN(C)C(=O)c1cc(F)ccc1-2 | -1.3 | -2.6 | 0.5 | 28.7*!
COc1cc(OC)c(-c2oc3ccccc3c(=O)c2O)c(OC)c1 | nt | nt | -2.0 | nt
CCNC(=O)C1(C)CCCCN1Cc1ccc(C#N)cc1 (configuration not stated) | nt | nt | 0.6 | nt
CN(CCc1ccccc1)C1CCCN(S(=O)(=O)CC(F)(F)F)C1 (configuration not stated) | 19.4* | -4.1 | -5.1 | 0.8
O=C(O)c1cccc2c1-c1ccc([N+](=O)[O-])cc1C2=O | nt | nt | -1.7 | nt
O=C(Nc1ncccc1O)c1ccc(Oc2ccccc2)cc1 | 7.8 | 56.3* | 0.2 | 1.8
O=C(Nc1ccc(S(=O)(=O)N2CCOCC2)cc1)c1ccccc1Br | 3.0 | -0.3 | -3.4 | -1.1
Cc1ccc(CNC(=O)CN2C(=O)NC3(CC(C)CC(C)(C)C3)C2=O)cc1 (configuration not stated) | nt | nt | 6.7 | nt
CC(C)N(C)C1=CC(=O)C(N(C)C(C)C)=CC1=O | nt | nt | 7.5 | nt
Oc1oc(-c2ccccc2)nc1/C=N/c1ccccn1 | 71.3* | 0.1 | 4.2 | 0.9
CCOC(=O)NC(Nc1ccc(C)cn1)(C(F)(F)F)C(F)(F)F | 6.8 | -1.8 | 1.6 | 0.9
CCCC(=O)Nc1ccc(NC(=O)c2cccc(OC)c2)nc1 | 2.5 | 8.3 | -0.6 | -4.2
CC(C)(C)C(=O)Nc1ccccc1N1CCN(c2ccc(F)cc2)CC1 | -1.1 | -0.6 | 6.7 | 0.2
CCN(CC)c1ccc(C2=NNC(=O)CC2C)cc1[N+](=O)[O-] (configuration not stated) | -0.9 | 6.5 | -4.5 | 20.4*
O=C(NCCN1CCCCCC1)C1CCC(CNS(=O)(=O)c2cccc3cccnc23)CC1 (configuration not stated) | 38.9* | 1.4 | -2.0 | -6.2
Cc1ccc(C(=O)N2CCCC(CCC(=O)N3CCN(c4ccccn4)CC3)C2)cn1 (configuration not stated) | 5.0 | -0.9 | 3.3 | 10.5*
CCOC(=O)c1nn(-c2ccc(F)cc2)c(C)c1C(C)=O | 3.2 | 1.0 | -3.2 | -4.1
O=C(NCc1ccccc1)C1CC(=O)N(C2CCCCCC2)C1 (configuration not stated) | -1.4 | -2.7 | -1.2 | 9.3
CC[C@H]1c2[nH]c3ccccc3c2C[C@H]2C(=O)N(c3ccc(F)cc3)C(=O)N21 | 1.2 | 5.0 | -1.1 | +
O=C(O/C(=C/c1ccccc1)C(F)(F)F)c1ccccc1 | nt | nt | -3.6 | nt
SMILES | Fh CTSL1 inh | HDAC3 inh | m5-HT2A agonist | LANA-H2A inh
CC(=O)Nc1cncc(-c2cccc(C(=O)N(C)C)c2)n1 | nt | nt | 0.0 | nt
Cc1cc(C(F)(F)F)nc(SCCN2CCCCC2)c1C#N | 0.5 | 1.2 | -6.3 | 2.3
O=C(OCCNC(=O)c1cc2ccccc2oc1=O)c1cccnc1 | -1.2 | -1.9 | 4.5 | 49.7*
Cc1c(NC(=O)c2cc(-c3ccccc3)on2)c(=O)n(-c2ccccc2)n1C | -0.4 | -3.3 | -0.2 | -2.0
COc1ccc(-c2cc(C(=O)Nc3cc(OC)c(OC)c(OC)c3)[nH]n2)c(C)c1 | nt | nt | 0.1 | nt
Cc1cc(O)c(Sc2ccc(Cl)cc2)c(=O)[nH]1 | -2.2 | 0.1 | -1.0 | 0.8
Cc1c(NC(=O)c2cc(C3CC3)on2)c(=O)n(-c2ccccc2)n1C | 42.0* | 4.3 | -1.8 | 1.9
Cc1ccc(NS(=O)(=O)c2ccc3c(c2)n(C)c(=O)n3C)cc1C | 17.7* | 0.9 | -2.2 | 2.2
O=C(NNC(=O)c1cccs1)c1ccco1 | -9.1 | -1.2 | 6.5 | 5.7
CN(C)C(=O)CCc1ccc2c3c([nH]c2c1)[C@]1(CCc2ccccc2)[C@@H](C(=O)N2CCCCC2)C[C@H](CC(=O)NCc2cccc(C(F)(F)F)c2)C(=O)N1CC3 | nt | nt | 0.5 | nt
C#CCN(C[C@H]1[C@H](OC(=O)NCc2ccccc2)[C@H](OC(=O)NCc2ccccc2)C[C@H]2C(=O)N(c3ccccc3)C(=O)[C@@H]12)S(=O)(=O)c1ccc(C)cc1 | nt | nt | -0.8 | nt
CCc1cc(-c2[nH]ncc2-c2ccc3c(c2)OCO3)c(O)cc1O | 5.0 | 0.0 | -5.6 | -8.4*
O=C(N[C@@H](Cc1ccccc1)C(=O)CCl)OCc1ccccc1 | 69.2* | 6.2 | -0.8 | -4.7
N#CC1=C(N)C(C#N)(C#N)[C@H](c2ccoc2)[C@H]2CN(Cc3ccccc3)CC=C12 | 2.0 | 1.7 | -3.6 | 23.4*
Cc1cccc(NC(=O)C(C)Sc2ncnc3sccc23)c1 (configuration not stated) | nt | nt | -0.8 | nt
O=C1c2cccc3cccc(c23)C(=O)C1(O)O | 18.0* | 4.5 | 2.0 | 2.4
Cn1c(=O)cc(OCC(=O)NCCCN2CCN(c3ccccc3F)CC2)c2ccccc21 | -0.6 | 3.5 | 24.8* | -2.4
CC(C)[C@H](NC(=O)c1ccc(Cl)cc1Cl)C(=O)NNc1cccc(C(=O)O)c1 | nt | 4.2 | -0.8 | 14.5*
CCCCN(C)Cc1c(C(=O)N2CCc3ccccc3C2)nc2ccc(Cl)cn12 | 1.8 | 5.2 | -2.0 | -2.8
Cc1onc(-c2c(Cl)cccc2Cl)c1C(=O)N1CCSCC1 | -3.0 | 7.8 | 4.0 | -3.2
COc1ccc(Nc2nc(-c3cccs3)nc3ccccc23)c(OC)c1 | -0.8 | -6.1 | 3.2 | -5.2
C=CCn1c(CSc2nnc(-c3ccccc3)n2C)n[nH]c1=S | 28.1* | -3.5 | 0.3 | 5.1
Cc1ccc(C2=N/C(=C\c3cccnc3)C(=O)O2)cc1 | 1.2 | 7.4 | -0.6 | 4.4
CCCCNC(=O)C(NC(=O)Cc1cc(C(F)(F)F)cc(C(F)(F)F)c1)C(=O)c1ccccc1 (configuration not stated) | nt | nt | 3.9 | nt
O=C(CC12CC3CC(CC(Br)(C3)C1)C2)NC1CCCC1 | -0.7 | 3.5 | -8.2 | 11.8*
CC(C)CC(NC(=O)CCl)c1ccccc1 (configuration not stated) | 15.3 | 0.2 | 3.1 | 4.9
Cc1c(NC(=O)C2CC(c3cccc(Br)c3)=NO2)c(=O)n(-c2ccccc2)n1C (configuration not stated) | 17.0* | 1.1 | -0.2 | 0.4

Source: PubChem (several laboratories)
